Screening data from PubChem BioAssay.
T cruzi growth-1 = inhibitors of T. cruzi proliferation | 5.9% of 77,000 active | inhibition, % at 8.34 µM | T. cruzi beta-gal in NIH3T3, GalScreen luminescence, 90 h;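 active = mean inhibition above about 93%, with at least 55% of replicates each passing it, limit read from the data, passing the limit was not always enough; inconclusive = only one of those two conditions holds; inactive = neither condition holds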
C diff growth = blocks growth of Clostridium difficile; Clostridium difficile clinical isolate growth, OD600, 24 h; stronger effect = lower value; growth activity, negative = inhibition, % at 16 µg/mL (by protocol); 0.25% of 86,000 active;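 active = mean growth activity at or below -80% and every replicate also at or below -80%; inconclusive = mean at or below -80% but some replicate above -80%; inactive = mean growth activity above -80%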
Pf Dd2 growth = P. falciparum Dd2 growth inhibition. SYBR Green, 72 h; stronger effect = lower value. activity change, % at 10 µM. 2.3% of 94,000 active; in the data active = activity change below about -80%; inconclusive = no clear call, values can overlap the other calls
T cruzi growth-2 = inhibitors of T. cruzi proliferation. T. cruzi beta-gal in NIH3T3, GalScreen luminescence, 90 h. shares compounds with T cruzi growth-1. 72% of 5,600 active. inhibition, % at 8.35 µM. AID 651739;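 active = mean replicate inhibition above about 95% and at least 55% of replicates individually reaching it, limit read from the data; inconclusive = only one of the two criteria is met; inactive = neither criterion is met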
T cruzi growth-3 = Trypanosoma cruzi proliferation inhibition; shares compounds with T cruzi growth-1; T. cruzi beta-gal in NIH3T3, GalScreen luminescence, 90 h; inhibition, % at 2.09 µM; 21% of 5,600 active; AID 651740;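 active = mean inhibition above about 95%, with at least 55% of replicates also reaching it, limit read from the data; inconclusive = meets just one of the two conditions; inactive = meets neither condition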
NIH3T3 tox = NIH/3T3 (mouse) viability loss | shares compounds with T cruzi growth-1 | NIH/3T3 viability, CellTiter-Glo ATP luminescence, 90 h | cytotoxicity (signal decrease), % at 8.35 µM | 14% of 5,600 active | AID 651742;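 active = mean signal decrease across replicates above about 35% based on untreated-well scatter, with enough replicates individually passing, limit read from the data; inconclusive = no rule stated though some were filed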
NIH3T3 tox 2 = cytotoxicity in mouse NIH/3T3 fibroblasts; NIH/3T3 viability, CellTiter-Glo ATP luminescence, 90 h; shares compounds with T cruzi growth-1; 56% of 5,600 active; inhibition, % at 24.9 µM;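 active = mean loss of cell viability signal at or above a set limit, and enough replicates individually reaching it; inconclusive = meets only the mean limit or only the replicate share; inactive = meets neither condition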
Numbers stand for hits; ! = not active in a repeat. A selection: hits, their analogues and other compounds. The true share with any hit is near 6.7%.

How did COc1ccc(-c2ccc3c(c2)O[C@H](CN(C)Cc2cccnc2)[C@@H](C)CN([C@H](C)CO)S3(=O)=O)cc1 do in these assays?
C diff growth: inactive; Pf Dd2 growth: inactive

Results for COc1ccc(S(=O)(=O)Nc2ccc3c(c2)C(=O)N([C@H](C)CO)C[C@@H](C)[C@H](CN(C)C(=O)Nc2ccc(F)cc2)OCCCC[C@@H](C)O3)cc1 ?
T cruzi growth-1: inactive; C diff growth: inactive; Pf Dd2 growth: inactive

What do the screens show for `COc1cccc(S(=O)(=O)N2CC[C@@H]3[C@@H](CO)Nc4ccc(C#Cc5cccnc5)cc4[C@@H]32)c1`?
C diff growth: inactive; Pf Dd2 growth: inactive

What do the screens show for `CO[C@@H]1CN(C)C(=O)c2ccc(NC(=O)NC(C)C)cc2OC[C@H](C)N(Cc2ccccc2)C[C@@H]1C`?
T cruzi growth-1: inactive; Pf Dd2 growth: inactive

What do the screens show for `C[C@@H]1CCCCO[C@@H](CN(C)S(=O)(=O)c2cccs2)[C@@H](C)CN([C@H](C)CO)C(=O)c2cc(NC(=O)Nc3ccc(C(F)(F)F)cc3)ccc2O1`?
T cruzi growth-1: inactive; C diff growth: inactive; Pf Dd2 growth: inactive

Results for O=C(Nc1ccc(F)cc1)N[C@H]1CC[C@@H](CCNS(=O)(=O)c2ccccc2F)O[C@H]1CO ?
C diff growth: inactive

Results for C[C@H](CO)N1C[C@H](C)[C@H](CN(C)C)Oc2ccc(NS(=O)(=O)c3cn(C)cn3)cc2C1=O ?
T cruzi growth-1: inactive; C diff growth: inactive; Pf Dd2 growth: inactive

What do the screens show for `Cc1ccc(S(=O)(=O)Nc2ccc3c(c2)C(=O)N([C@H](C)CO)C[C@@H](C)[C@H](CN(C)Cc2ccc(C(=O)Nc4ccccc4N)cc2)O3)cc1`?
C diff growth: inactive; Pf Dd2 growth: inactive

Results for C[C@H]1CN([C@@H](C)CO)S(=O)(=O)c2ccc(C3=CCCCC3)cc2O[C@H]1CN(C)Cc1ccncc1 ?
T cruzi growth-1: 114; C diff growth: inactive; Pf Dd2 growth: inactive; T cruzi growth-2: inactive; T cruzi growth-3: inactive; NIH3T3 tox: 51; NIH3T3 tox 2: 66

How did O=S(=O)(Cc1ccccc1)N1CCCCN2[C@H](CO)[C@@H](c3ccc(-c4ccccc4)cc3)[C@H]2C1 do in these assays?
T cruzi growth-1: 112.3; C diff growth: inactive; Pf Dd2 growth: inactive; T cruzi growth-2: 100.9; T cruzi growth-3: inactive; NIH3T3 tox: inactive; NIH3T3 tox 2: 105.7

What do the screens show for `Cc1noc(C)c1S(=O)(=O)N(C)C[C@@H]1OCCCC[C@H](C)Oc2ccc(NC(=O)Nc3ccc(C(F)(F)F)cc3)cc2C(=O)N([C@H](C)CO)C[C@H]1C`?
T cruzi growth-1: inactive; C diff growth: inactive; Pf Dd2 growth: inactive

What do the screens show for `CCCN1C[C@@H](C)[C@@H](OC)CN(C)C(=O)c2cc(NC(=O)CC)ccc2OC[C@H]1C`?
T cruzi growth-1: inactive

What do the screens show for `CN1c2ccc(C#Cc3cccnc3)cc2[C@@H]2[C@@H](CCN2C(=O)C2CCCCC2)[C@H]1CO`?
T cruzi growth-1: 119; C diff growth: inactive; Pf Dd2 growth: inactive; T cruzi growth-2: 110; T cruzi growth-3: inactive; NIH3T3 tox: 41; NIH3T3 tox 2: 42

How did CCCNC(=O)N(C)C[C@@H]1Oc2ncc(C#CC3(O)CCCC3)cc2C(=O)N([C@H](C)CO)C[C@H]1C do in these assays?
C diff growth: inactive; Pf Dd2 growth: inactive

How did C[C@@H]1CCCCO[C@H](CN(C)Cc2ccc(C(F)(F)F)cc2)[C@@H](C)CN([C@H](C)CO)C(=O)c2cc(NC(=O)Nc3ccc4c(c3)OCO4)ccc2O1 do in these assays?
T cruzi growth-1: inactive; Pf Dd2 growth: inactive

What do the screens show for `COc1cccc(C#Cc2ccc3c(c2)O[C@H](CN(C)S(=O)(=O)c2ccccc2F)[C@H](C)CN([C@H](C)CO)S3(=O)=O)c1`?
T cruzi growth-1: 130; C diff growth: inactive; Pf Dd2 growth: inactive; T cruzi growth-2: 107; T cruzi growth-3: 107; NIH3T3 tox: inactive; NIH3T3 tox 2: 38!

Results for C[C@@H]1CCCCO[C@H](CN(C)C(=O)Nc2ccc(F)cc2)[C@H](C)CN([C@@H](C)CO)C(=O)c2cc(NC(=O)C3CCCCC3)ccc2O1 ?
T cruzi growth-1: inconclusive; C diff growth: inactive; Pf Dd2 growth: inactive; T cruzi growth-2: 97; T cruzi growth-3: inactive; NIH3T3 tox: inactive; NIH3T3 tox 2: inactive

How did CO[C@H]1CN(C)C(=O)c2cc(NC(=O)Nc3c(C)noc3C)ccc2OC[C@@H](C)N(CC2CC2)C[C@H]1C do in these assays?
T cruzi growth-1: inactive; Pf Dd2 growth: inactive

Results for CNC[C@@H]1Oc2ncc(C#Cc3cccc(OC)c3)cc2C(=O)N([C@H](C)CO)C[C@@H]1C ?
T cruzi growth-1: inactive; C diff growth: inactive; Pf Dd2 growth: inactive

Results for C[C@H]1CCCCO[C@@H](CN(C)C)[C@@H](C)CN([C@@H](C)CO)C(=O)c2cc(NC(=O)Nc3ccc(C(F)(F)F)cc3)ccc2O1 ?
T cruzi growth-1: inactive; C diff growth: inactive; Pf Dd2 growth: inactive

Results for C/C=C/c1ccc2c(c1)O[C@H](CN(C)Cc1ccncc1)[C@@H](C)CN([C@H](C)CO)S2(=O)=O ?
T cruzi growth-1: 108; C diff growth: inactive; Pf Dd2 growth: inactive; T cruzi growth-2: 97; T cruzi growth-3: inconclusive; NIH3T3 tox: 45; NIH3T3 tox 2: 74

How did Cc1noc(C)c1NC(=O)Nc1ccc2c(c1)CC(=O)N([C@@H](C)CO)C[C@@H](C)[C@H](CN(C)CC1CC1)O2 do in these assays?
T cruzi growth-1: inactive; C diff growth: inactive; Pf Dd2 growth: inactive

How did COc1ccc(NC(=O)N(C)C[C@H]2Oc3ccc(NC(=O)Nc4ccccc4)cc3CC(=O)N([C@@H](C)CO)C[C@@H]2C)cc1 do in these assays?
T cruzi growth-1: inactive; C diff growth: inactive; Pf Dd2 growth: inactive

How did COc1cccc(CNC(=O)C[C@@H]2CC[C@@H](NC(C)=O)[C@@H](CO)O2)c1 do in these assays?
T cruzi growth-1: inactive; Pf Dd2 growth: inactive

Results for CCN(C[C@@H]1[C@@H](c2ccccc2)[C@H](CO)N1C(=O)C1CC1)C(=O)NC1CCCC1 ?
T cruzi growth-1: 97; C diff growth: inactive; Pf Dd2 growth: inactive; T cruzi growth-2: inactive; T cruzi growth-3: inactive; NIH3T3 tox: inactive; NIH3T3 tox 2: inactive

How did COc1ccccc1-c1ccc([C@@H]2[C@H](CO)N3CCCCN(C(=O)NC4CCCC4)C[C@@H]23)cc1 do in these assays?
T cruzi growth-1: inactive; C diff growth: inactive; Pf Dd2 growth: inactive

What do the screens show for `COCC(=O)N1[C@H](C#N)[C@H](c2ccc(C#Cc3ccccc3F)cc2)[C@@H]1CO`?
T cruzi growth-1: 102; C diff growth: inactive; Pf Dd2 growth: inactive; T cruzi growth-2: 103; T cruzi growth-3: inactive; NIH3T3 tox: inactive; NIH3T3 tox 2: inconclusive
